Here are results for 40 compounds from PubChem BioAssay (EPA / NIEHS).

Several values for one entry are separate records, joined by “and”; a condition that tells them apart may be missing. Equal entries are not always repeated. Activity calls are given as the source filed them. The calls were made as follows: active = hit-call score of the fitted dose curve at least 0.9, where 1 is the maximum; inactive = score below 0.9.

A word on the AC50: it is the midpoint of the concentration-response curve, whichever way the signal moves.

Read-out in the assay: Interleukin-8 (IL8), CXCL8 (gene 3576)
In words: BSK_hDFCGF_IL8: BioMAP Diversity Plus: hDFCGF Assay for Interleukin-8 (IL8) Biomarker Activity (AID 2283058). The following applies: primary human foreskin fibroblasts; actives raise or lower the signal. The procedure:
BSK_hDFCGF is a cell-based, multiplexed-readout assay that uses foreskin fibroblast, a human skin primary cell, with measurements taken at 24 hours after chemical dosing in a 96-well plate.BSK_hDFCGF_IL8 is an assay component measured in the BSK_hDFCGF assay. It measures IL-8 antibody related to regulation of gene expression using ELISA technology.Data from the assay component BSK_hDFCGF_IL8 was analyzed into 1 assay endpoint. This assay endpoint, BSK_hDFCGF_IL8, was analyzed with bidirectional fitting relative to DMSO as the negative control and baseline of activity. Using a type of binding reporter, gain or loss-of-signal activity can be used to understand changes in the signaling as they relate to the gene CXCL8. Furthermore, this assay endpoint can be referred to as a primary readout, because this assay has produced multiple assay endpoints where this one serves a signaling function. To generalize the intended target to other relatable targets, this assay endpoint is annotated to the cytokine intended target family, where the subfamily is interleukins.
The levels of cell surface (or secreted, indicated by the prefix "s") biomarker endpoints were measured by ELISA. Overt cytotoxicity to cells in confluent adherent cultures (all systems other than the BT system) was assessed by measuring total protein levels using sulforhodamine B (SRB) staining in parallel cultures at the time of biomarker measurements, indicated as SRB endpoints. For proliferation assays for adherent cell types, individual cell types are cultured at sub-confluence and relative cell numbers quantified by SRB staining at time points optimized for each system (48 h: 3C and CASM3C systems; 72 h: BT and HDF3CGF systems; 96 h: SAg system). SRB was performed by staining cells with 0.1% SRB after fixation with 10% TCA and reading wells at 560 nm.Viability and proliferation of PBMC (T cells) was quantified by Alamar Blue reduction for the SAg and BT systems. For PBMC viability (referred to as PBMC Cytotoxicity within the assay endpoint names), cells were plated (75,000/well in a 96-well plate) and then chemical samples added for 1 h before addition of activators, SEB and TSST-1 (20 ng/mL final concentration each). Cells were incubated for 90 h. Then, Alamar Blue (20 uL/well) (Invitrogen, Cat DAL1100) was added for 6 h, and the plates were read with a fluorescence microplate reader at 546/580 nm (excitation/emission). For PBMC proliferation, cells were plated and activated as above but incubated for only 16 h prior to addition of Alamar Blue. Plates were read after 6 h.
Regarding `CCc1cnc(C2=NC(C)(C(C)C)C(=O)N2)c(C(=O)O)c1` (stereo not given), the result was inactive.

`N#CSCSC#N`: the concentration at half-maximal activity (AC50) was 3.03 µM (active).

Take `Nc1c(Cl)cc([N+](=O)[O-])cc1Cl`: the outcome was inactive.

Turning to `Cc1ccn2nc(S(=O)(=O)Nc3c(F)cccc3F)nc2n1`, the outcome was inactive.

As for `COP(=O)(OC)OC(Br)C(Cl)(Cl)Br` (stereo not given), the concentration at half-maximal activity (AC50) was 37.8 µM (active).

Take `CCNc1nc(Cl)nc(NC(C)(C)C#N)n1`: the outcome was inactive.

Consider `CNC(=O)ON=C(SC)C(=O)N(C)C`, for which the outcome was inactive.

In the case of `CN(C)NC(=O)CCC(=O)O`, the result was inactive.

For `CON=C(C(=O)OC)c1ccccc1CON=C(C)c1cccc(C(F)(F)F)c1`, the result was inactive.

As for `FC(F)C(F)(F)OCC(Cn1cncn1)c1ccc(Cl)cc1Cl` (stereo not given), the outcome was inactive.

As for `CCCSP(=O)(OCC)SCCC`, the result was inactive.

Regarding `CCCCN(CC)c1c([N+](=O)[O-])cc(C(F)(F)F)cc1[N+](=O)[O-]`, the outcome was inactive.

Regarding `C=C(C)[C@H]1Cc2c(ccc3c2O[C@@H]2COc4cc(OC)c(OC)cc4[C@@H]2C3=O)O1`, the result was inactive.

For the compound `COc1cccc(C(=O)NN(C(=O)c2cc(C)cc(C)c2)C(C)(C)C)c1C`, the result was inactive.

For the compound `CCOP(=S)(Oc1cnc(C(C)(C)C)nc1)OC(C)C` (stereo not given), the result was inactive.

Consider `CCC(=NOC/C=C/Cl)C1=C(O)CC(C2CCOCC2)CC1=O` (stereo not given), for which the result was inactive.

As to `CCCCOC(=O)[C@@H](C)Oc1ccc(Oc2ccc(C#N)cc2F)cc1`, the result was inactive.

With `CSc1nnc(C(C)(C)C)c(=O)n1N`, the outcome was inactive.

Turning to `CCOP(=S)(OCC)OC(Cl)C(Cl)(Cl)Cl` (stereo not given), the result was inactive.

Regarding `COc1cc(OC)nc(Sc2cccc(Cl)c2C(=O)O)n1`, the result was inactive.

Consider `Nc1nc(N)nc(NC2CC2)n1`, for which the result was inactive.

`CN(C)C(=O)Nc1cccc(C(F)(F)F)c1`: the outcome was inactive.

On to `CCOP(=S)(OCC)Oc1ccc([N+](=O)[O-])cc1`, for which the result was inactive.

Regarding `CC(=NC#N)N(C)Cc1ccc(Cl)nc1`, the outcome was inactive.

As for `CC(C)[C@H](C(=O)O[C@H](C#N)c1cccc(Oc2ccccc2)c1)c1ccc(Cl)cc1`, the result was inactive.

With `CCOP(=S)(OCC)Oc1ccc2c(C)c(Cl)c(=O)oc2c1`, the outcome was inactive.

In the case of `O=C(O)c1cc(Oc2ccc(C(F)(F)F)cc2Cl)ccc1[N+](=O)[O-]`, the result was inactive.

`CC1(C(=O)Nc2ccc(O)c(Cl)c2Cl)CCCCC1`: the result was inactive.

For `CCOC(=O)COc1cc(-c2nn(C)c(OC(F)F)c2Cl)c(F)cc1Cl`, the outcome was inactive.

With `C#CC(C)(C)NC(=O)c1cc(Cl)cc(Cl)c1`, the result was inactive.

`COc1ccc(C(=CC(=O)N2CCOCC2)c2ccc(Cl)cc2)cc1OC`: the result was inactive.

`COP(=O)(OC)SCn1c(=O)oc2cc(Cl)cnc21`: the AC50 was 30.8 µM (active).

With `CCC(=O)Nc1ccc(Cl)c(Cl)c1`, the outcome was inactive.

For `CC1=NNC(=O)N(/N=C/c2cccnc2)C1`, the outcome was inactive.

In the case of `C[Si](Cn1cncn1)(c1ccc(F)cc1)c1ccc(F)cc1`, the outcome was inactive.

Turning to `CN1COCN(Cc2cnc(Cl)s2)C1=N[N+](=O)[O-]`, the result was inactive.

Regarding `CSC1=N[C@@](C)(c2ccccc2)C(=O)N1Nc1ccccc1`, the outcome was inactive.

`O=[N+]([O-])c1cc(C(F)(F)F)c(Cl)c([N+](=O)[O-])c1Nc1ncc(C(F)(F)F)cc1Cl`: the AC50 was 2.78 µM (active) and 11.7 µM (active).

Regarding `S=C1NCCN1`, the result was inactive.

`CNC(=O)Oc1cccc2c1OC(C)(C)O2`: the result was inactive.
